Screening results deposited in PubChem by National Center for Advancing Translational Sciences (NCATS).
Shown are actives, neighbours in structure and some others; about 4.7% of the full set was active somewhere.
TRHR enhancer = TRH receptor (human) allosteric enhancement. P34981. TRHR cells, fluo-8 calcium fluorescence, EC20 TRH enhancement. enhancement, % at 2 µM. 360,000 tested, 0.66% active; in the data active = enhancement above about 30%; note: 0% is about no effect
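Enhancer read-out: after compound pinning and an initial kinetic agonist-mode read, an EC20 of TRH (10 nM final) was injected and fluo-8 calcium signal (Ex 480/Em 530) followed at 1 s/cycle for 100 cycles in TRHR-expressing cells.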
D1 ag = agonists of human D1 dopamine receptor. P21728. HEK293 T-REx D1 cells, calcium flux, agonist mode. activation, % at 2 µM. 360,000 tested, 1% active. AID 504660; note: 0% is about no effect
Target sequence (P21728 whole entry, looked up): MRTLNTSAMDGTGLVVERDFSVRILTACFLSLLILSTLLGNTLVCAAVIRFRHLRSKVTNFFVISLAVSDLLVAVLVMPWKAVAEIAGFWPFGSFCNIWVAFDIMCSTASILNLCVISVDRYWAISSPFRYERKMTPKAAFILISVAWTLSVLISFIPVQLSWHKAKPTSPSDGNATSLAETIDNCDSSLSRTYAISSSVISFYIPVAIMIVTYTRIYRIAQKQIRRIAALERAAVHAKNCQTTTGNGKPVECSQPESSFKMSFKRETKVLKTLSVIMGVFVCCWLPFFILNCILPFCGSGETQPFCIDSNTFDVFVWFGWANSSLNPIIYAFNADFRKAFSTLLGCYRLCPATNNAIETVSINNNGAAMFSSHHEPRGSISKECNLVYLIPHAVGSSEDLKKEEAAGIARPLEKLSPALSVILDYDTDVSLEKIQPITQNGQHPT
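Inducible HEK293 T-REx D1 cells, force-coupled to calcium signalling, were plated at 4000 cells/well with tetracycline and held overnight at 30 C. After no-wash calcium dye loading, compound-evoked calcium rise over 180 s flagged agonists.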
TRHR agonist = TRH receptor (human) agonism; P34981; TRHR cells, calcium flux fluo-8, FDSS agonist mode; activation, % at 2 µM; 360,000 tested, 0.18% active; note: 0% is about no effect
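Agonist-mode FDSS calcium read (Ex 480/Em 530, 1 s cycles) in 1536-well TRHR cells with fluo-8 dye, after 10-cycle baseline and 23 nL compound addition; TRH at EC20 (10 nM final) added afterwards for the enhancer phase.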
D1 PAM = enhances dopamine response at the human D1 receptor | potentiation, % at 10 µM | HEK293 TREx D1 cells, calcium flux, dopamine EC20 potentiation | P21728 | 360,000 tested, 0.036% active; in the data active = potentiation above about 30%; note: 0% is about no effect
D1 antagonist = antagonists of human D1 dopamine receptor. P21728. HEK293 TREx D1 cells, calcium flux, dopamine EC80; stronger effect = lower value. activity change, negative = inhibition, % at 10 µM. 360,000 tested, 3.2% active; in the data active = activity change below about -30%; note: % is set by controls: 0 for no effect and ±100 for the full control effect
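HEK293 T-REx cells expressing inducible, force-coupled D1 receptor; no-wash Ca dye, 30–90 min RT. Cmpd → 180 s read at 1 Hz → EC80 DA → 180 s read.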
An asterisk follows results filed as active; ! = not active in a repeat. Cut-off read from the data, not from the text of the source, unless noted: active = activation above about 30%; inactive = the rest.

Results for COc1ccc(CCNc2nc3cc(OC)c(OC)cc3c3nc(-c4ccccc4)nn23)cc1OC ?
TRHR enhancer: -12; D1 ag: 1; TRHR agonist: 0; D1 PAM: 0; D1 antagonist: -22

Results for COc1ccc(C2(C)NC(=O)N(CC(=O)c3cc(C)n(C4CC4)c3C)C2=O)cc1 (stereo not given) ?
TRHR enhancer: 4; D1 ag: 64*; TRHR agonist: 12; D1 PAM: -3; D1 antagonist: -9

How did CC(C)CC(NC(=O)C1CCC(C)CC1)C(=O)Nc1ccccc1F (stereo not given) do in these assays?
TRHR enhancer: 0; D1 ag: 1; TRHR agonist: 0; D1 PAM: -4; D1 antagonist: 10

Results for COc1ccc(-c2ncn(CCC#N)c2[N+](=O)[O-])cc1 ?
TRHR enhancer: 33*; D1 ag: 3; TRHR agonist: -1; D1 PAM: -1; D1 antagonist: 7

What do the screens show for `CCOC(=O)c1nn(-c2ccc(C)cc2)c(=O)cc1OCC(=O)Nc1cccc(C)c1`?
TRHR enhancer: 17; D1 ag: 7; TRHR agonist: 0; D1 PAM: -11; D1 antagonist: 0

What do the screens show for `CCOc1ccc(OCC)c(NC(=O)c2ccc(-c3ccccc3)s2)c1`?
TRHR enhancer: 1; D1 ag: 4; TRHR agonist: 1; D1 PAM: -5; D1 antagonist: -85*

What do the screens show for `CCc1ccc(OC(C)C(=O)Nc2c(C(=O)c3ccccc3)oc3ccccc23)cc1` (stereo not given)?
TRHR enhancer: 24; D1 ag: 7; TRHR agonist: -1; D1 PAM: -5; D1 antagonist: -1

Results for CCOCCn1ccc2c(OCC(=O)Nc3ccc(C(N)=O)cc3)cccc2c1=O ?
TRHR enhancer: 1; D1 ag: 4; TRHR agonist: 1; D1 PAM: 0

How did COc1cc(OC)c(NS(=O)(=O)c2ccc3c(c2)NC(=O)CCS3)cc1Cl do in these assays?
TRHR enhancer: 8; D1 ag: 15; TRHR agonist: -1; D1 PAM: 2; D1 antagonist: -38*

Results for COc1ccc(-n2c(O)c(C=Nc3ccccc3)c3ccccc3c2=O)cc1 ?
TRHR enhancer: -1; D1 ag: 3; TRHR agonist: 0; D1 PAM: -6; D1 antagonist: 12

What do the screens show for `COc1ccc(-c2sc(Nc3ccccc3)n[n+]2-c2ccccc2)cc1Br`?
TRHR enhancer: -1; D1 ag: 4; TRHR agonist: 0; D1 PAM: 0; D1 antagonist: -31*

How did OC(CNCCc1ccc(Cl)cc1)COCc1ccco1 (stereo not given) do in these assays?
TRHR enhancer: 2; D1 ag: 4; TRHR agonist: 0; D1 PAM: -3; D1 antagonist: -6

Results for Cc1cccc(C(=O)Nc2ccc(OCc3cc(=O)n4ccsc4n3)cc2)c1 ?
TRHR enhancer: 5; D1 ag: -2; TRHR agonist: -1; D1 PAM: -2; D1 antagonist: -1

Results for O=C(C[n+]1cc(-c2ccc(F)cc2)n2c1CCC2)Nc1nc(-c2ccc(F)cc2)cs1 ?
TRHR enhancer: 18; D1 ag: 0; TRHR agonist: 0; D1 PAM: -3; D1 antagonist: -31*

Results for O=C(CSc1nnnn1-c1cccc2c1CCCC2)N1CCOCC1 ?
TRHR enhancer: 25; D1 ag: 70*; TRHR agonist: -1; D1 PAM: 5; D1 antagonist: -8

Results for Cc1ccc(NC(=O)CN2CCN(S(=O)(=O)c3cccs3)CC2)cc1S(=O)(=O)N(C)C ?
TRHR enhancer: -5; D1 ag: 5; TRHR agonist: 1; D1 PAM: -10; D1 antagonist: -36*

How did O=[N+]([O-])c1ccc(-c2csc(Nc3ccccc3)[n+]2Cc2ccccc2)cc1 do in these assays?
TRHR enhancer: 2; D1 ag: 5; TRHR agonist: -2; D1 PAM: -5; D1 antagonist: -41*

Results for Cc1cc(NCCN2CCOCC2)n2c(nc3ccccc32)c1C#N ?
TRHR enhancer: -6; D1 ag: 2; TRHR agonist: 0; D1 PAM: 2; D1 antagonist: 8

How did Cc1ccc(C(=O)N2CCC(n3nccc3NC(=O)c3ccccc3C)CC2)cn1 do in these assays?
TRHR enhancer: -5; D1 ag: 5; TRHR agonist: 1; D1 PAM: 10; D1 antagonist: -7

Results for CCc1ccc(-c2nc(CN3CCC(C(=O)NCc4ccc(F)cc4)CC3)c(C)o2)cc1 ?
TRHR enhancer: 23; D1 ag: 33*; TRHR agonist: 2; D1 PAM: 2; D1 antagonist: -10

How did COc1ccccc1CC(=O)N1CCN(C(=O)c2ccco2)CC1 do in these assays?
TRHR enhancer: -8; D1 ag: 1; TRHR agonist: 0; D1 PAM: -5; D1 antagonist: -4

Results for Cc1ccc(Cn2ccsc2=NC(=O)COC(=O)C(C)C)cc1 ?
TRHR enhancer: 1; D1 ag: 0; TRHR agonist: 1; D1 PAM: -1; D1 antagonist: -48*

How did CCCc1c(C(=O)N/N=C/c2cccs2)nnn1-c1nonc1N do in these assays?
TRHR enhancer: 9; D1 ag: 31*; TRHR agonist: 1; D1 PAM: 5; D1 antagonist: 10

What do the screens show for `CC1CN(C(=O)c2ccc(NS(=O)(=O)c3ccc(F)cc3)cc2)CC(C)O1` (stereo not given)?
TRHR enhancer: -3; D1 ag: 7; TRHR agonist: 1; D1 PAM: -2; D1 antagonist: 13

What do the screens show for `COc1ccc(Nc2nc(N3CCCCC3)c3ccccc3n2)cc1`?
TRHR enhancer: -3; D1 ag: 8; TRHR agonist: 0; D1 PAM: -16; D1 antagonist: -49*

What do the screens show for `COc1ccc(-c2nc(CSCC(=O)NC3CCN(Cc4ccccc4)CC3)c(C)o2)cc1OC`?
TRHR enhancer: 3; D1 ag: 3; TRHR agonist: 0; D1 PAM: -2; D1 antagonist: 9

Results for CCc1ccc(C(c2ccccc2)c2c(C)[nH]c3ccccc23)s1 (stereo not given) ?
TRHR enhancer: -5; D1 ag: 1; TRHR agonist: 0; D1 PAM: 0; D1 antagonist: 2

How did COc1cc(OC)c2c(-c3ccccc3)cc(=O)oc2c1C(CC(=O)N1CCOCC1)c1ccc2c(c1)OCO2 (stereo not given) do in these assays?
TRHR enhancer: 7; D1 ag: 5; TRHR agonist: 0; D1 PAM: -5; D1 antagonist: -60*

What do the screens show for `Cc1ccc(NC(=O)C2CCC(CNS(=O)(=O)c3cccs3)CC2)cc1C` (stereo not given)?
TRHR enhancer: 1; D1 ag: 3; TRHR agonist: -1; D1 PAM: -4; D1 antagonist: -15

Results for CCOC(=O)C1=C(C)OC(N)=C(C#N)C1c1ccc(C)s1 (stereo not given) ?
TRHR enhancer: 3; D1 ag: 6; TRHR agonist: 1; D1 PAM: 0; D1 antagonist: 0
